HSP90 refold inh: HSP90 refolding inhibition in rabbit reticulocyte lysate | luciferase refolding luminescence, 3 h | inhibition, % at 5.6 µM | 0.91% of 290,000 active | AID 1789;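 active = inhibition above the screen-wide mean plus 3 SD, computed separately per campaign, cut at about 16% in these data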;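 note: 0% = DMSO wells and 100% = 60 µM geldanamycin wells; inhibitors lower the luminescence because luciferase stays unfolded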
SENP6 block: blocks the human protease SENP6; Q9GZR1; Recombinant SENP6 catalytic domain, aminoluciferin luminescence; inhibition, % at 10 µM; 1.8% of 330,000 active; AID 2599;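 active = inhibition above about 50% at the single tested dose, limit read from the data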;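 note: plate controls were DMSO wells with enzyme for no effect and DMSO wells lacking enzyme for full effect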
Platelet DG rel: platelet dense granule release activity; inhibition, %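 (compounds screened at 7.5 µM in platelet-rich plasma)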; human platelet-rich plasma, SFLLRN dense granule ATP release, luminescence; 0.22% of 300,000 active; AID 1663;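 active = mean replicate score, as percent of positive control, at or above 50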
SENP8 block-1: inhibitors of human SENP8 protease; Q96LD8; recombinant SENP8, Nedd8 substrate fluorescence; inhibition, % at 20 µM; 0.64% of 360,000 active; in the data active = inhibition mostly above about 40%, no sharp cut-off; inactive = mostly below about 27%
SENP8 block-2: SENP8 protease inhibition; inhibition, % at 10 µM; Q96LD8; purified SENP8, Z-RLRGG-aminoluciferin cleavage, luminescence; 1.2% of 330,000 active; in the data active = inhibition above about 50%
SENP7 inh: blocks the human protease SENP7 | Q9BQF6 | 1.5% of 330,000 active | recombinant SENP7, Z-RLRGG-aminoluciferin luminescence, 40 min | inhibition, % at 5 µM;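 active = inhibition above about 50% at the single test dose, limit read from the data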;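 note: plate controls were DMSO with enzyme for no effect and no enzyme buffer wells for full effect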
Target sequence (Q9BQF6 706-1050 limits assumed): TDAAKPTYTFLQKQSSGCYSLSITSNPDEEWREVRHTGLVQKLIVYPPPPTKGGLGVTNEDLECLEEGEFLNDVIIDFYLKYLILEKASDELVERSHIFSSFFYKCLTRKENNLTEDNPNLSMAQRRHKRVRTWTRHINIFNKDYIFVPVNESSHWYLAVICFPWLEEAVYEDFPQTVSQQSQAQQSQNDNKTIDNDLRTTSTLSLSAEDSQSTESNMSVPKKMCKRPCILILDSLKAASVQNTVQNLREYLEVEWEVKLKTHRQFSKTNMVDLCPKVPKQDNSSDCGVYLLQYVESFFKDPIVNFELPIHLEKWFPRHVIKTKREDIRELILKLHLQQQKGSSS
SENP8 confirm: confirmation of human SENP8 protease inhibitors; shares compounds with SENP7 inh; Recombinant SENP8, Z-RLRGG-aminoluciferin luminescence, 60 min; inhibition, % at 12.5 µM; 40% of 6,200 active; AID 488912;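 active = mean inhibition across replicates above about 50%, limit read from the data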
SENP6 confirm: human SENP6 inhibition, confirmed; shares compounds with SENP7 inh; recombinant SENP6, Z-RLRGG-aminoluciferin luminescence; inhibition, % at 12.5 µM; 58% of 6,200 active; AID 488915
SENP7 conf: confirmation of human SENP7 protease inhibitors. 69% of 6,200 active. recombinant SENP7, Z-RLRGG-aminoluciferin luminescence, 40 min. shares compounds with SENP7 inh. inhibition, % at 12.5 µM
Casp3 select: selectivity test for SENP inhibitors: human caspase-3 inhibition; shares compounds with SENP7 inh; purified caspase-3, Z-DEVD-aminoluciferin luminescence, 60 min; inhibition, % at 12.5 µM; 60% of 6,200 active; AID 488918;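 active = mean inhibition above about 50%, limit read from the data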;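 note: plate controls were enzyme with DMSO for no effect and wells without caspase-3 for full effect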
Target sequence (P42574 28-227 limits assumed): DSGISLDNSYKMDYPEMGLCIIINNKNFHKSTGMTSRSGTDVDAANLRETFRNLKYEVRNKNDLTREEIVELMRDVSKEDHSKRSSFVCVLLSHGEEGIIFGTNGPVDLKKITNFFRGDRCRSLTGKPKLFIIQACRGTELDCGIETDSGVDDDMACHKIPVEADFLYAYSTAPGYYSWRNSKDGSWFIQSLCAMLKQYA
Luc interf: interferes with luciferase luminescence in SENP counter-screen; Pre-incubated SENP8/Z-RLRGG-aminoluciferin, luciferase luminescence interference; inhibition, % at 12.5 µM; 39% of 6,200 active; shares compounds with SENP7 inh;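 active = mean inhibition above about 50% when retested at one dose, limit read from the data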;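 note: plate controls were DMSO wells with completed reaction for no effect and substrate without enzyme for full effect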
Numbers without * were called inactive. Only some compounds are listed: those with a hit (about 2.8% of all), similar ones and a draw of the others.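 Rule for the calls, unless noted: active = mean inhibition above about 50% in the one-dose retest (limit read from the data); inactive = the rest.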

COc1ccc(NC(=O)CCNS(=O)(=O)c2ccc(Cl)c([N+](=O)[O-])c2)cc1S(N)(=O)=O was read as HSP90 refold inh -3, SENP6 block -14, Platelet DG rel -7, SENP8 block-1 13, SENP8 block-2 0 and SENP7 inh 5.
`CN1c2ccsc2C(O)=C(C(=S)Nc2ccc(F)c(Cl)c2)S1(=O)=O` gave HSP90 refold inh 7, SENP6 block 61*, Platelet DG rel -1, SENP8 block-1 -102, SENP8 block-2 17, SENP7 inh 7, SENP8 confirm 19, SENP6 confirm 13, SENP7 conf 10, Casp3 select 13 and Luc interf 30.
COc1cccc(-c2nc(-c3cccs3)no2)c1 was read as HSP90 refold inh 5, SENP6 block 90*, Platelet DG rel 1, SENP8 block-1 24, SENP8 block-2 83*, SENP7 inh 92*, SENP8 confirm 13, SENP6 confirm 87*, SENP7 conf 98*, Casp3 select 70* and Luc interf 62*.
Screening O=C(Nc1ccccc1Cl)c1cccc(COc2cc(Cl)ccc2Cl)c1 returned HSP90 refold inh 1, SENP6 block 9, Platelet DG rel -10, SENP8 block-1 23, SENP8 block-2 5 and SENP7 inh -3.
c1ccc(CNc2ccc3ccccc3n2)nc1 was read as HSP90 refold inh 9, SENP6 block 87*, Platelet DG rel 8, SENP8 block-1 -164, SENP8 block-2 86*, SENP7 inh -14, SENP8 confirm 88*, SENP6 confirm 89*, SENP7 conf 99*, Casp3 select 92* and Luc interf 91*.
COC(=O)c1ccc(C(=O)OC)c(NC(=O)C2CC(=O)N(C3CCCC3)C2)c1 (stereo not given) was read as SENP8 block-1 9.
Screening COc1ccc(C)cc1NC(=O)COC(=O)c1c(-c2ccccc2)noc1C returned SENP8 block-1 25.
Oc1[nH]c2ccccc2c1N=Nc1nncc2ccccc12 was read as HSP90 refold inh -3, SENP6 block 72*, Platelet DG rel 12, SENP8 block-1 -35, SENP8 block-2 42, SENP7 inh 74*, SENP8 confirm 49, SENP6 confirm 48, SENP7 conf 72*, Casp3 select 76* and Luc interf 58*.
COC(=O)c1ccc(Cn2nc(-c3cc(C)ccc3C)ccc2=O)cc1 was read as HSP90 refold inh -2, SENP6 block 6, Platelet DG rel -8, SENP8 block-1 10, SENP8 block-2 -2 and SENP7 inh -5.
`O=C(CSc1nnc(Cc2ccccc2)c(=O)[nH]1)Nc1ccccc1` gave SENP6 block -10, Platelet DG rel -9, SENP8 block-1 6, SENP8 block-2 -4 and SENP7 inh 2.
For O=C(Nc1ccc2c(c1)OCO2)c1ccc(Cl)s1 the results were HSP90 refold inh 2, SENP6 block 76*, Platelet DG rel 3, SENP8 block-1 12, SENP8 block-2 62*, SENP7 inh 74*, SENP8 confirm -1, SENP6 confirm 63*, SENP7 conf 88*, Casp3 select 66* and Luc interf 64*.
Cc1cccc(Nc2nc(-c3ccc(O)c(O)c3)cs2)n1 was read as HSP90 refold inh -5, SENP6 block 65*, Platelet DG rel -2, SENP8 block-1 13, SENP8 block-2 38, SENP7 inh -14, SENP8 confirm 47, SENP6 confirm 49, SENP7 conf 71*, Casp3 select 13 and Luc interf 67*.
Cc1ccccc1-c1nnc(SCc2ccccc2)o1 was read as HSP90 refold inh 1, SENP6 block 37, Platelet DG rel 2, SENP8 block-1 31, SENP8 block-2 4 and SENP7 inh 16.
For CSc1nc(C(=O)N2CCCC(Nc3ccc(C)c(C)c3)C2)cs1 (stereo not given) the results were HSP90 refold inh -3, SENP6 block 1, Platelet DG rel 0, SENP8 block-1 8, SENP8 block-2 1 and SENP7 inh 12.
Screening COCCNC(=O)/C(C#N)=C/c1cccc(/C=C(\C#N)C(=O)NCCOC)c1 returned HSP90 refold inh -4, Platelet DG rel -6 and SENP8 block-1 9.
For Cc1cccc(CNC(=O)c2sc(=O)n(Cc3ccc(S(C)(=O)=O)cc3)c2C)c1 the results were SENP8 block-1 5.
`C[C@H]1CN([C@@H](C)CO)C(=O)c2cc(C#CC3(O)CCCC3)cnc2O[C@H]1CN(C)C(=O)C1CC1` gave SENP8 block-1 -8.
`Cc1nccc(-c2cc(-c3ccc(Cl)cc3Cl)no2)n1` gave HSP90 refold inh 6, SENP6 block 89*, Platelet DG rel 22, SENP8 block-1 0, SENP8 block-2 84*, SENP7 inh 88*, SENP8 confirm 73*, SENP6 confirm 77*, SENP7 conf 94*, Casp3 select 84* and Luc interf 20.
O=C(Nc1ccc2c(c1)OCO2)Nc1ccc2c(c1)OCO2 was read as HSP90 refold inh -4, SENP6 block 3, Platelet DG rel 5, SENP8 block-1 6, SENP8 block-2 6 and SENP7 inh 39.
COc1ccc(COc2ccc3c(C)cc(=O)oc3c2)cc1 was read as HSP90 refold inh -2, SENP6 block 70*, Platelet DG rel 0, SENP8 block-1 -160, SENP8 block-2 50*, SENP7 inh 40, SENP8 confirm 6, SENP6 confirm 56*, SENP7 conf 45, Casp3 select 49 and Luc interf 38.
`O=C(c1ccccc1)c1ccc2c(c1)OCCCO2` gave HSP90 refold inh 8, SENP6 block 44, Platelet DG rel 0, SENP8 block-1 1, SENP8 block-2 28, SENP7 inh 62*, SENP8 confirm 28, SENP6 confirm 34, SENP7 conf 75*, Casp3 select 54* and Luc interf 55*.
CC(C#Cc1ccc2c(c1)COc1c3ccccc3nn1-2)OC(C)(C)C (stereo not given) was read as SENP6 block -4, Platelet DG rel -6, SENP8 block-1 -6, SENP8 block-2 -13 and SENP7 inh -15.
